In the library only some 0.52% were active in any assay of this set; here they are far more common.
KAT2A inh: qHTS Assay for Inhibitors of GCN5L2; GCN5L2 HAT assay, ThioGlo1 CoA-SH fluorescence; Potency, µM (doses to about 58.9 µM), for inactives: at the top dose activity change, negative = inhibition, most hits filed as inhibitors; actives 0.21% (n = 390,000); also: % is scaled to controls: 0 for no effect and ±100 for the full control effect
Target sequence (Q92830 whole entry, looked up): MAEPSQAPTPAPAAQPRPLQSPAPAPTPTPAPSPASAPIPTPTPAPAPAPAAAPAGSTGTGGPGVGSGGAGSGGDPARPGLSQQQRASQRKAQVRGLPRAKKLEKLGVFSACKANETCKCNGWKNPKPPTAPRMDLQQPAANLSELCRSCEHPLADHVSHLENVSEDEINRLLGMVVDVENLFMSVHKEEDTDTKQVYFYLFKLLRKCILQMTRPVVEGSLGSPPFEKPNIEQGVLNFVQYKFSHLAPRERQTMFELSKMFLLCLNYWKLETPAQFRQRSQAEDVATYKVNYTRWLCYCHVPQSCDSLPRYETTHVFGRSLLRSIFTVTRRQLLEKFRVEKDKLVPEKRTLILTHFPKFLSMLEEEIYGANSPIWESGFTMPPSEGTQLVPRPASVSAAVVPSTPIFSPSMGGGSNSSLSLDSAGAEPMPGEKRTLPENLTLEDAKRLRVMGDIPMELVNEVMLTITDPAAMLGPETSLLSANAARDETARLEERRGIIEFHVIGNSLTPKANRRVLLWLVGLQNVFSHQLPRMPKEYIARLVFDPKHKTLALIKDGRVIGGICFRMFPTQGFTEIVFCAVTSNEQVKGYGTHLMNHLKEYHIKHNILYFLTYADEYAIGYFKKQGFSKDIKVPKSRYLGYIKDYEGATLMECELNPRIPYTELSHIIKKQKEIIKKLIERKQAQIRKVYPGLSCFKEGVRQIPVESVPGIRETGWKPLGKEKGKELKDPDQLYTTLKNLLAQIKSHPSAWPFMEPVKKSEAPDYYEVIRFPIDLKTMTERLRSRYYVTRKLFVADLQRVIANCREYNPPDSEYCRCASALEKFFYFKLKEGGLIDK
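ThioGlo1-coupled HAT assay: 20nM GCN5L2, 70uM acetyl-CoA, 75uM H3(1-25) peptide, pH 7.5. Fluorescence read at 340/540nm at start and after 20 min at room temperature.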
Tb PFK inh-1: qHTS Assay to Find Inhibitors of T. brucei phosphofructokinase. ATP-dependent 6-phosphofructokinase (Trypanosoma brucei brucei), O15648. T. brucei PFK, ADP-Glo luminescence. Potency, µM (highest dose often 57.5 µM), for the others: top-dose activity, negative = inhibition, hits mostly inhibitors. actives 0.17% (n = 330,000). AID 485367, 2010;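 also: 0% = uninhibited 1x PFK enzyme wells and -100% = no-enzyme wells; nearly all actives have a fitted effect of over 60% in size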
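1.25 nM PFK with 0.5 mM F6P and 0.1 mM ATP in 0.1 M TEA pH 8.0, 5 mM MgCl2, incubated 45 min at room temperature; ADP measured by ADP-Glo luminescence; compounds titrated up to 57 uM.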
GLS inh: qHTS for Inhibitors of Glutaminase (GLS); GLS enzymatic activity, qHTS titration; Potency, µM (top dose mostly 45.5 µM), without a hit: at the highest dose activity change, negative = inhibition, usual class: inhibitors; AID 624170, 2012; actives 0.21% (n = 410,000); also: % is scaled to controls: 0 for no effect and ±100 for the full control effect
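Human kidney-isoform GLS in 45 mM KH2PO4 pH 8.2, 0.02% Tween-20, with compound, started with 1mM L-Glutamine (added stock). Glutamate oxidase/HRP/Amplex red coupled fluorescence read at start and after 30 min at RT.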
USP2a block: qHTS Assay for Inhibitors of Ubiquitin-specific Protease USP2a Using CHOP2 as the Reporter; actives 0.01% (n = 330,000); Ubiquitin carboxyl-terminal hydrolase 2 (Homo sapiens), O75604; USP2 core, Ub-CHOP2 coupled fluorogenic reporter, 485/531; Potency, µM (top dose mostly 38.3 µM), for inactives: at the top dose activity change, negative = inhibition, hits mostly inhibitors;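 also: plate controls were DMSO wells for no effect and full inhibition by NEM control for full effect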
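USP2 core (10nM final) preincubated 30min RT with compound in 20mM Tris-HCl pH 8.0, 2mM CaCl2, 2mM beta-mercaptoethanol, 0.05% CHAPS; 25nM Ub-CHOP2 plus 25nM reporter substrate added, fluorescence (Ex485/Em531) read after 60min.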
Tb PGK inh: qHTS Assay to Find Inhibitors of Phosphoglycerate Kinase; Potency, µM (top dose mostly 57.5 µM), inactives show at the top dose activity change, negative = inhibition, hits mostly inhibitors; AID 602233, 2012; Phosphoglycerate kinase, glycosomal (Trypanosoma brucei brucei), P07378; actives 0.043% (n = 380,000); PGK/GAPDH coupled, Kinase-Glo luminescence, 60 min; also: % is scaled to controls: 0 for no effect and ±100 for the full control effect; nearly all actives have a fitted effect of over 60% in size
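Luminescent ATP detection (Kinase-Glo Plus) follows a 60-minute room-temperature incubation, with wells lacking PGK as controls. Buffer: 100 mM TEA (pH 7.6), 5 mM MgCl2, 0.01% Tween-20. Coupling enzyme GAPDH (100 nM final) supplies unstable 1,3-BPG in-well.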
TbPFK ATP: Tb PFK orthogonal confirmatory assay using ATP depletion (Kinase-Glo Plus) as an alternative measure of Tb PFK activity: Hit Validation. shares compounds with Tb PFK inh-1. Tb PFK enzyme, ATP depletion, Kinase-Glo Plus luminescence. Potency, µM (highest dose often 57.5 µM), for inactives: at the top dose inhibition. actives 47% (n = 1,100); calls by dose curve; also: nearly all actives have a fitted effect of over 60% in size
Tb PFK inh-2: Inhibitors of T. brucei phosphofructokinase: Hit Validation; shares compounds with Tb PFK inh-1; actives 41% (n = 1,100); purified T. brucei PFK, ADP-Glo luminescence, 45 min; Potency, µM (top dose mostly 57.5 µM), for the others: at the top dose activity change, negative = inhibition, actives largely listed as inhibitors; AID 504637, 2011;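 also: plate controls were full PFK enzyme control for no effect and no enzyme control for full effect; nearly all actives have a fitted effect of over 60% in size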
Numbers without * were called inactive; i = inactive; ? = inconclusive; . = no result shown; [ ] = dose if it differs, or a comment. Unless noted, calls follow the shape of the dose curve; as a rule, active = well fitted curve in the direction sought with a large enough effect; inconclusive = small, poorly fitted or top-dose-only effect, or another doubt; inactive = no such curve, though single readings can be large; an effect the other way counts as inactive or inconclusive. Potency is read from the fitted curve at half-maximal effect.

SMILES	KAT2A inh	Tb PFK inh-1	GLS inh	USP2a block	Tb PGK inh	TbPFK ATP	Tb PFK inh-2
Cc1occc1C(=O)Nc1ccccc1	9.5%	.	.	.	.	.	.
CCOc1ccc2nc(NC(=O)c3cccn(Cc4ccccc4C)c3=O)sc2c1	-4.6%	.	-0.1%	.	-2.3%	.	.
O=C(Oc1ccccc1)N1CCC[C@@]2(CCN(Cc3cc(C(F)(F)F)cc(C(F)(F)F)c3)C2)C1	-8.6%	.	.	.	.	.	.
O=C(O)CCCNC(=O)c1ccc(NC(=O)Cc2ccc(Cl)cc2)cc1	-4.5%	?	0.8%	-0.4%	i	?	?
CC(C)[C@@H]1CN[C@H](C(=O)O)[C@@H]1CC(=O)O	-7.0%	.	.	.	.	.	.
CC1(C)CC/C(=C\c2ccc(Cl)cc2)C1(O)Cn1cncn1 (configuration not stated)	.	.	1.7%[99.4 µM]	.	.	.	.
O=C(NCc1ccc(Cl)c(Cl)c1)c1ccco1	-4.4%	9.53µM*	0.8%	-1.3%	i	6.01µM*	12µM*
CC(C(=O)c1ccccc1)N1C(=O)c2ccccc2C1=O (configuration not stated)	-4.2%	0.2%	3.5%	1.5%	-4.8%	.	.
N[C@@H](Cc1cc(I)c(O)c(I)c1)C(=O)O	?	-3.7%	52.8%	1.0%	-5.9%	.	.
Cc1ccc(-c2ccc(/C=N/N=C3/NC(=O)C(CC(=O)O)S3)o2)c([N+](=O)[O-])c1 (configuration not stated)	-13.4%	?	8.9%	-1.1%	i	-34.0%	?
C[C@@H]1CN([C@@H](C)CO)C(=O)CCCn2nncc2CO[C@@H]1CN(C)C(=O)Nc1ccc(N2CCCCC2)cc1	.	.	3.6%	.	-3.8%	.	.
Oc1cc2c(cc1O)[C@H]1c3ccccc3CN[C@H]1CC2	0.3%	.	.	.	.	.	.
C[n+]1cccc2cccc([O-])c21	?	?	?	1.7%	-16.5%	?	?
CN(C(=O)Cc1ccccc1)[C@H](CN1CCCC1)c1ccccc1	2.1%	.	.	.	.	.	.
Cc1ccc(NC(=O)CN2C(=O)CN=C(c3ccccc3)c3cc(Cl)ccc32)cc1	-14.9%	4.2%	8.3%	-28.7%	-6.4%	.	.
COc1ccc(NC(=O)CN2C(=O)S/C(=C/c3cccn3-c3ccc(C(=O)O)cc3)C2=O)cc1	?	9.53µM*	.	-0.5%	.	19µM*	?
CN1CCc2cccc3c2C1Cc1ccc(O)c(O)c1-3 (configuration not stated)	-10.5%	4.26µM*	58.4%	-0.6%	-9.7%	19µM*	16.9µM*
O=C(CCCn1c(SCC(=O)c2ccc(O)c(O)c2)nc2ccccc2c1=O)NCC1CCCO1 (configuration not stated)	-7.3%	?	6.2%	-0.5%	-20.2%	?	?
Clc1ccc(C[n+]2cc(-c3ccccc3)n3c2CCC3)cc1Cl	-1.7%	?	22.5%	5.4%	4.3%	6.75µM*	10.7µM*
Cc1cc(N(C)C)ccc1[N+](=O)[O-]	-3.2%	?	1.0%	-8.2%	-5.8%	?	30.1µM*
NS(=O)(=O)c1ccc(NC(=O)Nc2cccc(Cl)c2)cc1	-8.1%	23.9µM*	-0.5%	-7.0%	-5.5%	?	?
C[S@@](=O)CCCCN=C=S	-2.1%	.	.	.	.	.	.
Oc1ccc2c(c1)[C@@]13CCCCC1[C@@H](C2)N(CC1CCC1)CC3 (some centres not stated)	-15.3%	.	.	.	.	.	.
CCCSP(=S)(OCC)Oc1ccc(Cl)cc1Cl (configuration not stated)	-19.4%	.	.	.	.	.	.
S=C(NCc1ccc(Cl)c(Cl)c1)NCc1ccco1	-25.8%	26.9µM*	-1.0%	-1.0%	-6.8%	10.7µM*	21.3µM*
SMILES	KAT2A inh	Tb PFK inh-1	GLS inh	USP2a block	Tb PGK inh	TbPFK ATP	Tb PFK inh-2
CC(C)n1ncc2c(C(=O)Nc3ccc(S(N)(=O)=O)cc3)cc(C3CC3)nc21	-18.2%	?	-5.9%	-13.4%	-7.6%	-33.1%	?
O=[N+]([O-])c1ccccc1CNc1ccc(F)c(Cl)c1	-5.2%	?	-3.0%	3.1%	0.0%	21.3µM*	?
O=C(Nc1cccc(C(=O)Nc2cc(C(=O)Nc3ccc([S+](=O)([O-])[O-])c4cc([S+](=O)([O-])[O-])cc(SOOO)c34)ccc2F)c1)Nc1cccc(C(=O)Nc2cc(C(=O)Nc3ccc([S+](=O)([O-])[O-])c4cc([S+](=O)([O-])[O-])cc([S+](=O)([O-])[O-])c34)ccc2F)c1	-23.4%	.	.	.	.	.	.
Cc1[nH]c2c(Cl)cccc2c1CCN	-11.8%	19µM*	44.5%	0.4%	-3.5%	10.7µM*	10.7µM*
O=C(CCNc1ccc(Cl)c(C(F)(F)F)c1)c1ccco1	-0.5%	?	-0.9%	3.0%	i	?	?
NC1C=CC=C(C(=O)O)C1 (configuration not stated)	?	.	3.4%	.	9.1%	.	.
Nc1nnc(Cc2ccc(Cl)c(Cl)c2)s1	-7.6%	19µM*	2.9%	0.6%	-6.0%	7.57µM*	19µM*
O=C(O)CCN1C(=O)c2ccc(NC(=O)Cc3ccc(Cl)cc3)cc2C1=O	-6.6%	19µM*	0.7%	-0.9%	-11.0%	?	26.9µM*
COc1cccc(CNc2ccc(F)c([N+](=O)[O-])c2)c1O	-5.2%	?	-19.0%	1.2%	3.1%	19µM*	30.1µM*
O=C1c2ccccc2C(=O)c2ccccc21	3.2%	.	-0.3%	.	.	.	.
COc1ccc(N2C(=O)/C(=C/c3cccs3)NC2=S)cc1	?	15.1µM*	-4.2%	-0.5%	3.7%	6.01µM*	6.01µM*
CC(C)c1c(Cl)c(O)c(-c2ccccc2)c(=O)n1-c1ccc(F)cc1	-1.9%	?	0.9%	2.8%	-3.9%	?	?
c1ccc(N2CCCC3(CCNCC3)C2)nc1	7.3%	.	.	.	.	.	.
CCCCNc1ccc(C(=O)OCCN(CC)CC)cc1	.	.	30.1%	.	.	.	.
